# Measured values as given in PubChem BioAssay (EPA / NIEHS).
# Where “and” joins values, the source holds several entries; their conditions need not be identical. Equal values may be shown once. Records with an inconclusive call do not appear. More than one record can exist for a structure, and the calls need not agree. Calls of active or inactive are those of the source. Rule for the calls: active = hit-call score of the fitted dose curve at least 0.9, where 1 is the maximum; inconclusive = response in the unintended direction; inactive = score below 0.9.
# What was measured:
# [1] = target: human Opioid Receptor Delta 1 (Opiate D1), OPRD1 (gene 4985) (UniProt P41143); experiment: NVS_GPCR_hOpiate_D1: NovaScreen (NVS) G Protein-Coupled Receptor Assay for human Opioid Receptor Delta 1 (Opiate D1) (AID 2283280)
# Outline: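 Membrane preparations from CHO cells bearing the human receptor were incubated 1 h with test chemical, and bound radioligand was counted after filtration. Actives from 25 uM duplicate screening were retested in concentration-response.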
# [2] = target: human Neurotensin Receptor (NTS), NTSR1 (gene 4923) (UniProt P30989); experiment: NVS_GPCR_hNTS: NovaScreen (NVS) G Protein-Coupled Receptor Assay for human Neurotensin Receptor (NTS) (AID 2283279)
# Outline: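 Compounds competed with a radiolabelled ligand for binding to CHO-derived human neurotensin receptor; bound signal counted after filtration, 1 h. Screened first at a single concentration of 25 uM in duplicate, then concentration series to 50 uM maximum for actives.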
# [3] = target: rat Adrenergic, Alpha 1, Non-selective Receptor (Adra1), Adra1a (gene 29412) (UniProt P43140); experiment: NVS_GPCR_rAdra1_NonSelective: NovaScreen (NVS) G Protein-Coupled Receptor Assay for rat Adrenergic, Alpha 1, Non-selective Receptor (Adra1) (AID 2283289)
# Outline: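 Chemicals first screened in duplicate at 25 uM, then actives tested in concentration series up to 50 uM. Binding measured as displacement of radioligand from rat forebrain membrane receptors, 1 h, filtration with scintillation readout; DMSO baseline.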
# [4] = test system: 5-hydroxytryptamine receptor 2C (pig); experiment: NVS_GPCR_p5HT2C: NovaScreen (NVS) G Protein-Coupled Receptor Assay for pig Serotonin, 5-Hydroxytryptamine Receptor 2C (5HT2C) (AID 2283288)
# Outline: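 Radioligand displacement on membranes from pig choroid plexus, detected by filter scintillation counting after 1 h. Tested first at a single 25 uM in duplicate, then in concentration-response for actives; DMSO served as baseline.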
# [5] = test system: rabbit Platelet Activating Factor Receptor (PAF), gene 100354046; experiment: NVS_GPCR_rabPAF: NovaScreen (NVS) G Protein-Coupled Receptor Assay for rabbit Platelet Activating Factor Receptor (PAF) (AID 2283287)
# Outline: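 Rabbit platelet membrane preparation; radioligand displacement read by filter-based scintillation counting 1 h after dosing, loss of signal versus DMSO. Primary screen in duplicate at 25 uM, actives followed up in concentration series.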
# [6] = target: rat Serotonin, 5-Hydroxytryptamine Receptor 1 (5HT1), Non-Selective Binding, Htr1a (gene 24473) (UniProt P19327); experiment: NVS_GPCR_r5HT1_NonSelective: NovaScreen (NVS) G Protein-Coupled Receptor Assay for rat Serotonin, 5-Hydroxytryptamine Receptor 1 (5HT1), Non-Selective Binding (AID 2283286)
# Outline: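 Binding of a radioligand to rat cortex membranes is read by filtration and scintillation counting after 1 h. Compounds were screened at 25 uM in duplicate. Actives were then titrated to a top of 50 uM. DMSO is the baseline.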
# [7] = target: human Thromboxane A2 Receptor (TXA2), TBXA2R (gene 6915) (UniProt P21731); experiment: NVS_GPCR_hTXA2: NovaScreen (NVS) G Protein-Coupled Receptor Assay for human Thromboxane A2 Receptor (TXA2) (AID 2283282);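 note: actives reduce bound radioligand signal relative to DMSO baseline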
# Outline: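 Human platelet membranes tested for radioligand displacement by filtration and scintillation counting 1 h post-dose. Screened in duplicate at 25 uM; activity fitted as signal loss relative to DMSO.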
# [8] = target: human Orphanin, Opioid Related Nociceptin Receptor 1 (ORL1), OPRL1 (gene 4987) (UniProt P41146); experiment: NVS_GPCR_hORL1: NovaScreen (NVS) G Protein-Coupled Receptor Assay for human Orphanin, Opioid Related Nociceptin Receptor 1 (ORL1) (AID 2283283)
# Outline: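 Cell-free binding using HEK293-derived receptor protein: radioligand displacement measured by filter scintillation 1 hour after dosing. Primary testing at 25 uM in duplicate, followed by singleton concentration series up to 50 uM; DMSO served as negative control.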
# [9] = target: human Purinergic Receptor P2Y, P2RY1 (gene 5028) (UniProt P47900); experiment: NVS_GPCR_hPY2: NovaScreen (NVS) G Protein-Coupled Receptor Assay for human Purinergic Receptor P2Y (AID 2283281)
# Outline: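 Filtration scintillation readout of radioligand displacement on U937 extract, measured 1 h post-dosing. Single 25 uM duplicate screen, then singleton concentration series to 50 uM for chemicals passing threshold; DMSO as baseline.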
# [10] = target: human Vasopressin 1A Receptor (V1A), AVPR1A (gene 552) (UniProt P37288); experiment: NVS_GPCR_hV1A: NovaScreen (NVS) G Protein-Coupled Receptor Assay for human Vasopressin 1A Receptor (V1A) (AID 2283284)
# Outline: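 Single-concentration duplicate screen at 25 uM, with concentration-response follow-up (top 50 uM) for actives. The assay measured displacement of a radioligand from human platelet-derived receptor after 1.5 h, detected by filtration and scintillation counting.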
# Sequence of human Opioid Receptor Delta 1 (Opiate D1), OPRD1 (gene 4985) (P41143 whole entry, looked up): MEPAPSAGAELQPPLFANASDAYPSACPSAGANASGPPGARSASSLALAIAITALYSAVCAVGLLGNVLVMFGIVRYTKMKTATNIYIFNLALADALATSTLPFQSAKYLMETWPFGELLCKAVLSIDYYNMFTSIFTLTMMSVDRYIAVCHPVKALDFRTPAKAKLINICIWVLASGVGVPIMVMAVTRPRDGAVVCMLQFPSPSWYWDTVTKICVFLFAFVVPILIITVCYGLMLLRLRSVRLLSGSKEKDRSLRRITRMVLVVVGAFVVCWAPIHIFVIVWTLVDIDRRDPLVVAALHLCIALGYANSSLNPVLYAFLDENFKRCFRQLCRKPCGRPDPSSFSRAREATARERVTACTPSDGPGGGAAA
# Sequence of human Vasopressin 1A Receptor (V1A), AVPR1A (gene 552) (P37288 whole entry, looked up): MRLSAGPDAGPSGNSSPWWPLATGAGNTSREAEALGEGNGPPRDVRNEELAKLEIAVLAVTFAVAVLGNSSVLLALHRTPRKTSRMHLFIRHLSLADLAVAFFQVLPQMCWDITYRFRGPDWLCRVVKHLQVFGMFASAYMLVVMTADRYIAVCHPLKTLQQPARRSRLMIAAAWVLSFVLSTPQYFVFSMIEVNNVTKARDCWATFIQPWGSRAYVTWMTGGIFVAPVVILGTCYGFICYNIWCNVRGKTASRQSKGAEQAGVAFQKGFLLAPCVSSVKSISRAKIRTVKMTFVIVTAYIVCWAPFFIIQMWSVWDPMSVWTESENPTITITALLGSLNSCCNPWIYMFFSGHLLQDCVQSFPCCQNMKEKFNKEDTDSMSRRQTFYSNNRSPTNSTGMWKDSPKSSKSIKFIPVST
# Sequence of rat Adrenergic, Alpha 1, Non-selective Receptor (Adra1), Adra1a (gene 29412) (P43140 whole entry, looked up): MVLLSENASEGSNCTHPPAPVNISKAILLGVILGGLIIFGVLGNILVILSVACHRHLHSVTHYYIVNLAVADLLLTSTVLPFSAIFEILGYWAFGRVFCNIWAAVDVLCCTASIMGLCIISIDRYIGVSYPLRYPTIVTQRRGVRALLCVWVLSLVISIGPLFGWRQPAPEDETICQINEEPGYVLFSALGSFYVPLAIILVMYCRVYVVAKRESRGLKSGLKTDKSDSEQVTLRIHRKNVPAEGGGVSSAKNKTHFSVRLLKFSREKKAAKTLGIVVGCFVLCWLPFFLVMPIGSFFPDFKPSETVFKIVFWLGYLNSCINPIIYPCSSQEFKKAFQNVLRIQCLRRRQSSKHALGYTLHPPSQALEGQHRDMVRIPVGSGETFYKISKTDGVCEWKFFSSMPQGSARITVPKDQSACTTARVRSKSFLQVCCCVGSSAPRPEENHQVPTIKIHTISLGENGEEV
# Sequence of human Thromboxane A2 Receptor (TXA2), TBXA2R (gene 6915) (P21731 whole entry, looked up): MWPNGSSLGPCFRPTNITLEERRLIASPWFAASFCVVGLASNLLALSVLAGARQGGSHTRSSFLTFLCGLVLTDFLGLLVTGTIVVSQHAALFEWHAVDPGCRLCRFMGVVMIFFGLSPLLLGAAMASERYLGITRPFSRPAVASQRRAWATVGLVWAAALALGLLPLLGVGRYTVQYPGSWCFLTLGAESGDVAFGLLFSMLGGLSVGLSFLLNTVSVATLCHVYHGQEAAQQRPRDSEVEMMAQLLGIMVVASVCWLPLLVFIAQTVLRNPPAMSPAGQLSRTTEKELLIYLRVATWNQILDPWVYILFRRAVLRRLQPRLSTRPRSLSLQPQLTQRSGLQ
# Sequence of human Neurotensin Receptor (NTS), NTSR1 (gene 4923) (P30989 whole entry, looked up): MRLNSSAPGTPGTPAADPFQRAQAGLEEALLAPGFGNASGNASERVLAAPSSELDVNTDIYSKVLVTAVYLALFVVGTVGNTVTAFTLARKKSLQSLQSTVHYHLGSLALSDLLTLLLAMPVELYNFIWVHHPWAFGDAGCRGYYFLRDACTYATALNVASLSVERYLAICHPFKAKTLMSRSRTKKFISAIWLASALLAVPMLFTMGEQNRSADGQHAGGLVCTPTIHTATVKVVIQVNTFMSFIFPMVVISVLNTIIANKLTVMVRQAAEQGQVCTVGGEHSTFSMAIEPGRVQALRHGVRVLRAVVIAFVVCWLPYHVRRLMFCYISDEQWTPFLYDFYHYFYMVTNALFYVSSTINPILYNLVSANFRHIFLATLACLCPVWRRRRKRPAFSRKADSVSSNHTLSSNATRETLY
# Sequence of rat Serotonin, 5-Hydroxytryptamine Receptor 1 (5HT1), Non-Selective Binding, Htr1a (gene 24473) (P19327 whole entry, looked up): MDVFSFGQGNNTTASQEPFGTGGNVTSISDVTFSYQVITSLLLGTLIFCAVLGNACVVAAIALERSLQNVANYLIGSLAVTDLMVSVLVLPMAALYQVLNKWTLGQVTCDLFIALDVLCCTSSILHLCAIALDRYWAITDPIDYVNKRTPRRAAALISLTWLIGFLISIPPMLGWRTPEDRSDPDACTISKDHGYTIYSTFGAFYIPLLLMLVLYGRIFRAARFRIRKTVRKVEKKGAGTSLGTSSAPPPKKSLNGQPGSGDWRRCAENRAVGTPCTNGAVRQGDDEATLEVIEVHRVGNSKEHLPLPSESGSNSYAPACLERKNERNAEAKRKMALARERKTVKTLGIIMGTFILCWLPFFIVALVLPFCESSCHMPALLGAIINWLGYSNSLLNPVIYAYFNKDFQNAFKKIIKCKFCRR
# Sequence of human Purinergic Receptor P2Y, P2RY1 (gene 5028) (P47900 whole entry, looked up): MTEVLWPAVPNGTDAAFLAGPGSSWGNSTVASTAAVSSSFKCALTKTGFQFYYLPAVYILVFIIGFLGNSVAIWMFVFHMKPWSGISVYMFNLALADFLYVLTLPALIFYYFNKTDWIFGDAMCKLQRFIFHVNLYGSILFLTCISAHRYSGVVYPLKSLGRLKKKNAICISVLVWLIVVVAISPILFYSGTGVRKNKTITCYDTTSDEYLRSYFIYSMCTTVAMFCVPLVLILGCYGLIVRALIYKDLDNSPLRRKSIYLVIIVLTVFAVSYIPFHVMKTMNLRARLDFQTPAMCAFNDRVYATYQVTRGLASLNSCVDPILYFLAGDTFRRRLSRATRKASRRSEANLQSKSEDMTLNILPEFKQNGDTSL
# Sequence of human Orphanin, Opioid Related Nociceptin Receptor 1 (ORL1), OPRL1 (gene 4987) (P41146 whole entry, looked up): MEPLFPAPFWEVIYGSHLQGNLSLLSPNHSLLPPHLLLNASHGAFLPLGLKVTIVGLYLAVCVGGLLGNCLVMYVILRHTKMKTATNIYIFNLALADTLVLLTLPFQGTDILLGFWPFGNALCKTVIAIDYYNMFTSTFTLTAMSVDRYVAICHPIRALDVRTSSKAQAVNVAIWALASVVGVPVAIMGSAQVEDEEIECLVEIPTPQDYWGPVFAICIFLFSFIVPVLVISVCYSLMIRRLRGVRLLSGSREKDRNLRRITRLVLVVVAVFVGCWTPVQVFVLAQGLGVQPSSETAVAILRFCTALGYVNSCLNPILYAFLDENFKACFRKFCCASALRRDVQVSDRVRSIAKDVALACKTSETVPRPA
smiles,measurement,setting,value
C=CCOC(Cn1ccnc1)c1ccc(Cl)cc1Cl (stereo not drawn),AC50,[1],4.96 µM (active)
CC(=O)S[C@@H]1CC2=CC(=O)CC[C@]2(C)[C@H]2CC[C@@]3(C)[C@@H](CC[C@@]34CCC(=O)O4)[C@H]12,AC50,[1],4.42 µM (active)
CC(C)CCCCCCc1ccc(O)cc1,outcome,[1],inactive
CCCN(CCC)c1c([N+](=O)[O-])cc(C(F)(F)F)c(N)c1[N+](=O)[O-],outcome,[2],inactive
COC(=O)c1ccc(CNS(C)(=O)=O)cc1S(=O)(=O)NC(=O)Nc1nc(OC)cc(OC)n1,outcome,[2],inactive
same,outcome,[3],inactive
O=C(c1ccc(O)cc1O)c1ccc(O)cc1O,AC50,[1],18.5 µM (active)
same,AC50,[4],17.4 µM (active)
Oc1ccc(C(c2ccc(O)cc2)C(Cl)(Cl)Cl)cc1,AC50,[1],5.12 µM (active)
same,outcome,[3],inactive
COC(=O)c1c(Cl)nn(C)c1S(=O)(=O)NC(=O)Nc1nc(OC)cc(OC)n1,outcome,[5],inactive
COC(=O)CSc1cc(N=c2sc(=O)n3n2CCCC3)c(F)cc1Cl,outcome,[6],inactive
same,outcome,[3],inactive
CC(C)(c1ccc(O)cc1)c1ccc(O)cc1,AC50,[1],11.2 µM (active)
same,AC50,[7],10.3 µM (active) and 5.04 µM (active)
same,outcome,[7],inactive
same,AC50,[4],18.6 µM (active) and 19 µM (active)
C[C@]12C[C@H](O)[C@H]3[C@@H](CCC4=CC(=O)CC[C@@]43C)[C@@H]1CC[C@@H]2C(=O)CO,AC50,[8],39 µM (active)
O=C(O)c1ccccc1,outcome,[9],inactive
same,outcome,[10],inactive
COC(=O)c1ccccc1C(=O)O,outcome,[2],inactive
CCC(O)=C1C(=O)CC(C(=O)O)CC1=O (stereo not drawn),outcome,[5],inactive
COC(=O)c1cccc(C)c1S(=O)(=O)NC(=O)Nc1nc(OCC(F)(F)F)nc(N(C)C)n1,AC50,[10],1.32 µM (active)
S=C(S)NCCNC(=S)S.[Mn+2].[S-]C([S-])=NCCN=C([S-])[S-].[Zn+2],outcome,[1],inactive
same,outcome,[10],inactive
same,outcome,[6],inactive
same,outcome,[5],inactive
CN(C)C(=O)Nc1ccc(Cl)c(Cl)c1,AC50,[7],9.69 µM (active)
S=C([S-])NCCNC(=S)[S-].[Mn+2],outcome,[2],inactive
same,outcome,[10],inactive
same,outcome,[5],inactive
CC(C)(C)[C@@H](O)[C@@H](Cc1ccc(Cl)cc1)n1cncn1,outcome,[5],inactive
c1ccc2[nH]c(-c3cscn3)nc2c1,outcome,[2],inactive
